Test results published in paper PMC4336329 (PLoS ONE, 2015).
Among all 310,000 compounds or so, about 2,200 (0.71%) showed an effect of 50% or more. Effects have a minus sign here. Only a selection was taken, and strong results are over-represented in it overall.

biological target: human ether-à-go-go-related gene (hERG) potassium channel (human, UniProt Q12809); assay: primary screen, population patch clamp on CHO cells stably expressing hERG; higher = less effect of the substance
Sequence (Q12809 whole entry, looked up): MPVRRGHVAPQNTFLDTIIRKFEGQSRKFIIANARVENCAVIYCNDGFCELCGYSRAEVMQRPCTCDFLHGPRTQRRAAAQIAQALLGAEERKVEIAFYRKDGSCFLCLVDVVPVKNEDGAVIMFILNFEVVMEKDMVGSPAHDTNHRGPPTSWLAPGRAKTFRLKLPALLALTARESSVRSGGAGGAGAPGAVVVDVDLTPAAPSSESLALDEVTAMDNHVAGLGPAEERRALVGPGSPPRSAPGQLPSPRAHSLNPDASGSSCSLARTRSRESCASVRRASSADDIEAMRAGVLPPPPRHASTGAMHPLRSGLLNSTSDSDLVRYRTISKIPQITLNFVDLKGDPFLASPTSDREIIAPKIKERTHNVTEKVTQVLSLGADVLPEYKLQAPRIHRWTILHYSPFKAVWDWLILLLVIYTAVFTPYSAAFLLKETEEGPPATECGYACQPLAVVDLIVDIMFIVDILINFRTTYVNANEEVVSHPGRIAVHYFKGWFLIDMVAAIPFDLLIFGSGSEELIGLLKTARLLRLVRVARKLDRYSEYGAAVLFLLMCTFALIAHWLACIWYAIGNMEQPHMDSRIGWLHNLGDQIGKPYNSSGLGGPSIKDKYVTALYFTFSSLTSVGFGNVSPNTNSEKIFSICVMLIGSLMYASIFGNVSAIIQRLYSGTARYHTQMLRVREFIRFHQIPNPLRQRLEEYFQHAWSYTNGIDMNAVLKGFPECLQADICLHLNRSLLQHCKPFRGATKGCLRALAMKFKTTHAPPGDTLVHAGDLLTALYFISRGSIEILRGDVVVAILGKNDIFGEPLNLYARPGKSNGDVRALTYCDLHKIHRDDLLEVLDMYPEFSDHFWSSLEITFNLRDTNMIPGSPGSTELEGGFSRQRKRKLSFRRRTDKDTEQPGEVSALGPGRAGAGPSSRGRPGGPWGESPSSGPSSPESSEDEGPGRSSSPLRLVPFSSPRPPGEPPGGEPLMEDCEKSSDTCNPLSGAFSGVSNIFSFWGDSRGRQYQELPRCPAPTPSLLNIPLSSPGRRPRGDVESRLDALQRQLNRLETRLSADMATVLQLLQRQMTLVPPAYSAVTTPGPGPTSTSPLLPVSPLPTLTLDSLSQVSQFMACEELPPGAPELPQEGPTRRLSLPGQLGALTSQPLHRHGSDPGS

| Structure (SMILES) | hERG current change (%, negative = inhibition) at 1uM [%] |
| --- | --- |
| CC(C)Oc1ccc(N2CC(C(=O)Nc3ccc(N4CCOCC4)cc3)CC2=O)cc1 (stereo not drawn) | 24.6 |
| CC(C)Cc1ccc(CN2CCCC(NC(=O)c3ccoc3)C2)cc1 (stereo not drawn) | -7.26 |
| Cc1ccccc1NC(=O)CN1CCN(C(=O)c2ccco2)CC1 | 5.5 |
| O=C(NCc1cccnc1)/C(=C/c1ccc(Cl)cc1)NC(=O)c1ccccc1 | -60.8 |
| CCN(CC)S(=O)(=O)c1cc(C)ccc1NC(=S)Nc1cccnc1 | 3.41 |
| CN(C(=O)c1ccc2c(c1)OCO2)C1CCCCC1 | 6.85 |
| CCOC(=O)C1CCCN(CC(O)COC(c2ccccc2)c2ccccc2)C1 (stereo not drawn) | -78.8 |
| CCN1CCc2c(C#N)c(N3CCCCC3)nc(N3CCOCC3)c2C1 | 12.1 |
| O=C(CN1CCCC1)NN=C(c1ccccc1)c1ccccc1 | -49 |
| Cc1ccc(C2=NN(CC(=O)NCCN(CC(C)C)CC(C)C)C(=O)CC2)cc1 | -3.88 |
| O=C1NC(=O)C(CCc2ccncc2)(CCc2ccncc2)C(=O)N1Cc1ccccc1 | -43.4 |
| NCCCC[C@H]1CN=C(N)N1CCc1cccc2ccccc12 | 9.97 |
| CCC(C)NC(=O)C(=O)NCc1ccncc1 (stereo not drawn) | 10.8 |
| COc1c(Cl)cc(Cl)cc1CNCCNCC(C)O.Cl (stereo not drawn) | 5.98 |
| O=C(OCc1ccc([N+](=O)[O-])cc1)C1CC(=O)N(CCc2ccccc2)C1 (stereo not drawn) | -56.3 |
| CCCc1[nH]n(-c2nc3ccccc3s2)c(=O)c1C=NCCCN(CC)CC | -57.6 |
| COc1ccc(OCC(=O)NNC(=O)C(=O)Nc2cc(OC)ccc2OC)cc1 | 13.5 |
| Cc1ccc(NC(=O)C(c2ccccc2)N2CCN(CC(=O)NC3CC3)CC2)cc1Cl (stereo not drawn) | -2.31 |
| Cc1ccccc1N1CCN(CC(=O)Nc2ccccc2C(=O)NC2CC2)CC1 | -35.4 |
| Cc1csc(NC(=O)CSc2nnc(C)c(=O)n2N)n1 | 1.29 |
| CCCOC(=O)c1ccc(NC(=O)CN(C)Cc2cccs2)cc1 | 11.8 |
| O=C(Nc1ccc(F)cc1)c1nc[nH]c1C(=O)O | 18.5 |

| Structure (SMILES) | hERG current change (%, negative = inhibition) at 1uM [%] |
| --- | --- |
| COc1ccccc1NC(=O)CN1CCN(CC(=O)Nc2ccc(F)cc2)CC1 | -87.4 |
| CCOC(=O)COc1c(-c2ccc(OC)cc2)oc2ccccc2c1=O | 9.81 |
| Cc1ccc(/C(O)=C2\C(=O)C(=O)N(CCN(C)C)C2c2ccccc2F)cc1 (stereo not drawn) | -6.65 |
| CC(C)CC(=O)Nc1ccc(C(=O)NNC(=O)C(c2ccccc2)c2ccccc2)cc1 | 12.2 |
| CCc1cc2c(=O)n(Cc3ccco3)c(SCC(=O)NC3CCS(=O)(=O)C3)nc2s1 (stereo not drawn) | -29.7 |
| O=C(c1cc(-c2ccc(Cl)cc2)n[nH]1)N1CCN(C(=O)c2ccco2)CC1 | -69.3 |
| COc1cccc(NC(C)=[N+](C)CCNS(=O)(=O)c2ccc(Cl)cc2)c1.[I-] | -36.6 |
| Cn1c(SCC(=O)NC(=O)Nc2ccccc2)nnc1-c1ccncc1 | 9.09 |
| COc1ccc(OC)c(C2C(C#N)=C(N)Oc3c2c(C)nn3-c2cccc(Cl)c2)c1 (stereo not drawn) | 7.28 |
| CNC(=O)C1CCN(S(=O)(=O)c2c(C)noc2/C=C/c2ccc(C)cc2)CC1 | 10.2 |
| COc1ccc(C(=O)N2CCN(Cc3ccccc3[N+](=O)[O-])CC2)cc1.O=C(O)C(=O)O | -20.9 |
| CCN(CC)CCn1c(NS(=O)(=O)c2ccc(Cl)cc2)nc2ccccc21.Cl | -69 |
| COc1ccc(CN2CCN(c3cccc(C)c3C)CC2)cc1OC | -61.1 |
| COc1ccc(CNC(=O)C2(CC3CC(c4ccccc4)=NO3)CCN(C(=O)Cc3ccc(F)cc3)CC2)cc1 (stereo not drawn) | 12.8 |
| CN(CC(=O)Nc1cccc(F)c1)C(=O)c1cc(S(=O)(=O)N2CCCCC2)ccc1N1CCOCC1 | 3.68 |
| CC(C(=O)O)N1CCCCC1.Cl (stereo not drawn) | -4.62 |
| CCOC(=O)c1cc2c(=O)n3cccc(C)c3nc2n(Cc2ccco2)c1=NC(=O)c1ccccc1 | 0.671 |
| Cc1ccc(Cn2c(SC3CCOC3=O)nc3ccccc3c2=O)cc1 (stereo not drawn) | -6.65 |
| CCCn1c(=N)n(CC(O)c2ccco2)c2ccccc21.Cl (stereo not drawn) | -13.8 |
| COCCOC(=O)C1=C(N)Oc2c(c(=O)oc3ccccc23)[C@@]12C(=O)Nc1ccccc12 | 12.1 |
| CCN(CC)S(=O)(=O)c1ccc(N/N=C/c2cc(OC)c(OC)cc2OC)nc1 | 17.4 |
| Cc1ccc(NC(=O)NC2CCCCCCC2)cc1C | 11.5 |

| Structure (SMILES) | hERG current change (%, negative = inhibition) at 1uM [%] |
| --- | --- |
| CCCCCC(=O)N1CCN(CCN=CC2=C(O)CC(c3cccs3)CC2=O)CC1 (stereo not drawn) | -109 |
| Nc1nc(CN2CCN(Cc3ccccc3)CC2)nc(Nc2ccc3c(c2)OCCO3)n1 | -52.3 |
| COc1ccc(C(=O)N2CCN(Cc3ccc4c(c3)OCO4)CC2)cc1[N+](=O)[O-] | -6.08 |
| CC(=O)N1CCN(Cc2nc3cc([N+](=O)[O-])ccc3n2C)CC1 | 14 |
| Cc1cccn2c(=O)c3cc(C(=O)NCCCOC(C)C)sc3nc12 | 9.15 |
| O=C(O)C1CCCN1C(=O)NC1CCCCC1 (stereo not drawn) | 17.1 |
| COc1ccc(CCNC(=O)CC2Nc3ccccc3NC2=O)cc1OC (stereo not drawn) | 12.7 |
| COc1ccc(CCNC(=O)c2c(C)nc3ccccn23)cc1 | 4.94 |
| COc1ccc(/C=C(/NC(=O)c2ccc([N+](=O)[O-])cc2)C(=O)NC(C)(C)C)cc1 | -10.7 |
| CCOC(=O)c1oc2ccccc2c1NC(=O)c1ccc(S(=O)(=O)N2CCCC2)cc1 | -6.45 |
| CCc1nn(CC(=O)NCCCN2CCN(C)CC2)c(=O)c2cc3sccc3n12 | 5.53 |
| Cc1ccc2nc3nc(NCC4CCCO4)c(C(=O)NC4CCCC4)cc3c(=O)n2c1 (stereo not drawn) | -83.8 |
| Cc1cccn2c(=O)c3cc(C(=O)NCc4ccco4)c(=N)n(C4CCCC4)c3nc12 | -85.5 |
| COc1ccc(C2c3ccc(O)cc3Oc3ncn4nc(-c5ccccn5)nc4c32)cc1 (stereo not drawn) | 18.3 |
| Cc1ccc(CNC(=O)C2CCCC2)cc1 | 10.4 |
| O=C(CN1CCN(c2cccc(Cl)c2)CC1)Nc1ccc([N+](=O)[O-])cc1C(=O)Nc1ccccc1F | 11.4 |
| COc1ccc(-c2nsc(SCC(=O)Nc3cc(C)on3)n2)cc1 | 11.9 |
| N=c1c(C(=O)NC2CCCCC2)cc2c(=O)n3ccccc3nc2n1Cc1ccco1 | -59.1 |
| COc1ccc(CN2CCNC(=O)C2CC(=O)NCCc2nc(C)c3c(n2)CCC3)cc1C (stereo not drawn) | 32.9 |
| Cc1cc(N2CCC(C(=O)NCC3CC3)CC2)nc(-c2ccccc2)n1 | -53 |
| CCN1CCN(c2nc(Nc3cccc(OC)c3)nc(N)c2[N+](=O)[O-])CC1 | -60.6 |
| CN(C/C=C/c1ccccc1[N+](=O)[O-])Cc1ccccc1 | -8.37 |

| Structure (SMILES) | hERG current change (%, negative = inhibition) at 1uM [%] |
| --- | --- |
| COc1ccc(CCn2c(SCCN3CCCCC3)nc3ccccc3c2=O)cc1OC | -8.22 |
| Cc1cc(C(=O)NC2CCCCCCC2)ccc1[N+](=O)[O-] | 13.3 |
| CCN(CC)CCCNC(=O)c1cn(CC)c2ccc(S(=O)(=O)N3CCc4ccccc4C3)cc2c1=O | 1.94 |
| O=C(c1cccs1)N(CC1CCCO1)c1nc(-c2ccccc2)cs1 (stereo not drawn) | 11.8 |
| CN(C)CCCN(C(=O)C1COc2ccccc2O1)c1nc2ccc(F)cc2s1.Cl (stereo not drawn) | -64.9 |
| CCOC(=O)N1CCN(C(=O)COC(=O)c2ccc(O)cc2O)CC1 | 16.8 |
| Cc1cc(C)nc(NS(=O)(=O)c2ccc(Br)cc2)n1 | 21.2 |
| COc1ccccc1/C=C/CN1CCC(n2nccc2NC(=O)CCc2ccccc2)CC1 | -24.8 |
| Cc1ccccc1-c1nc(CN2CCC(C(=O)NCc3ccco3)CC2)c(C)o1 | -34.7 |
| COc1ccc(-n2nc([N+](=O)[O-])c(=NC3CCN(Cc4ccccc4)CC3)n2O)cc1 | -6.46 |
| COc1cccc(CNC(=O)Cc2nc3nc(C)cc(C)n3n2)c1 | 14.5 |
| NC(=O)c1ccccc1NC(=O)CN1CCCCCC1 | 13.4 |
| O=C(/C=C/c1ccccc1)N1CCCN(C(=O)/C=C/c2ccccc2)CC1 | -44 |
| Cc1ccc(COC(=O)c2cc([N+](=O)[O-])ccc2N2CCOCC2)cc1 | -21 |
| COc1ccc(NC(=O)c2cc3c(=O)n4ccccc4nc3n2C)cc1OC | 11.4 |
| Cc1ccccc1Nc1nc(N)nc(CN2CCN(Cc3ccc4c(c3)OCO4)CC2)n1 | -45.4 |
| Cc1c(CC(=O)N[C@@H](C)C(=O)O)c(=O)oc2cc3occ(-c4ccccc4)c3cc12 | 18.2 |
| CN1C2C=C(N(C(=O)c3ccc(Cl)cc3)c3ccccc3)CC1CC2.Cl (stereo not drawn) | -69.8 |
| C[C@H](NC(=O)c1nc[nH]c1C(=O)N[C@@H](CCCCNC(=O)OC(C)(C)C)C(=O)OC(C)(C)C)c1ccccc1 | 19.1 |
| Cc1cccc(N(CC(O)CN2CCOCC2)S(=O)(=O)c2ccccc2)c1 (stereo not drawn) | 11.2 |
| O=C(Nc1nnc(-c2ccccc2)s1)c1ccccc1F | 13.3 |
